Compound activity: PubChem BioAssay, National Center for Advancing Translational Sciences (NCATS)
ELG1 genotox: genotoxicity induction in ELG1-luciferase HEK293T cells | AID 504466 | Potency, µM (titrated, usually from 46 µM), for the others: at the highest dose activity change, positive = activation, most hits filed as activators | hit rate 1.3% among 330,000 | HEK293T ELG1-luciferase reporter, luminescence, 16 h; further: % of control where 0% means no effect; nearly all actives have a fitted effect of over 60% in size
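Cells (2,000/well) expressing the ELG1-luciferase fusion are dosed by pin tool and kept 16 hr at 37 °C, 5% CO2. Signal comes from ONE-Glo luciferase reagent after 30 min at room temperature.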
FLuc modulator: firefly luciferase modulation, counter-screen for miR-21 project; purified FLuc, Km substrates, luminescence inhibition; Potency, µM (top dose mostly 57.5 µM), for inactives: top-dose activity change, negative = inhibition, usual class: inhibitors; hit rate 6.9% among 360,000;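 further: plate controls were vehicle for no effect and reference inhibitor for full effect; nearly all actives have a fitted effect of over 55% in size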
Target sequence (P08659 whole entry, looked up): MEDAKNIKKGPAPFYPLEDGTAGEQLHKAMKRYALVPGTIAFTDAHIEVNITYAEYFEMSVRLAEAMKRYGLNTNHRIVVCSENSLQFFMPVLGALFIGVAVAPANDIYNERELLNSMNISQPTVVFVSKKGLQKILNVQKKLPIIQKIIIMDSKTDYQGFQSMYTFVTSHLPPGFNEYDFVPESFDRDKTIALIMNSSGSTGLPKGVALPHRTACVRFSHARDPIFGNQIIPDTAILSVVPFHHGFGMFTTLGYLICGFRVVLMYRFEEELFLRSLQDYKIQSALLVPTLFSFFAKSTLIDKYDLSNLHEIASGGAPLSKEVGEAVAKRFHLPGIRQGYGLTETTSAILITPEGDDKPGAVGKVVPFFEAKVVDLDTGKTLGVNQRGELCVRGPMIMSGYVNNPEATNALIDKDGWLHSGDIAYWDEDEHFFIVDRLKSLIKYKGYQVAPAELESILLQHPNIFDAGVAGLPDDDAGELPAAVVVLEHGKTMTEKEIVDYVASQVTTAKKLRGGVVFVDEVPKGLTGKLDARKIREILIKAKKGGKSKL
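Biochemical qHTS of compounds, final roughly 60 µM downward over six points, against 10 nM purified firefly luciferase using Km concentrations of substrates (10 uM D-luciferin, 10 uM ATP) in Tris acetate pH 7.5 buffer; luminescence output.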
Luc counter: Kinase-Glo luciferase inhibition (counter-screen); Q27757; Kinase-Glo luciferase, ATP luminescence, 8 min; Potency, µM (highest dose often 38.3 µM), for the others: top-dose activity change, negative = inhibition, hits mostly inhibitors; hit rate 0.28% among 200,000; further: on the % scale 0 is the no-effect control and ±100 the full control effect; nearly all actives have a fitted effect of over 60% in size
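Kinase-Glo luciferase light output from ATP and luciferin was measured with 10 uM ATP, within the enzyme's linear range. Buffer: 50 mM imidazole pH 7.2, 50 mM KCl, 7 mM MgCl2, 0.01% Tween 20, 0.05% BSA; luminescence read after 8 min at ambient temperature.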
NPC1 prom act: NPC1 promoter activation; Potency, µM (doses to about 9.22 µM), inactives show top-dose activation, usual class: activators; Huh7 NPC1 promoter luciferase reporter, 24 h; hit rate 2.4% among 320,000; further: % of control where 0% means no effect; nearly all actives have a fitted effect of over 60% in size
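Compounds in DMSO were transferred onto Huh7 NPC1-luciferase reporter cells pre-incubated 2 h; after 24 h at 37 °C, Amplite reagent was dispensed and luminescence recorded 10 min later.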
Rab9 promoter act: activates the Rab9 promoter | Huh7 Rab9 promoter-luciferase reporter, luminescence, 24 h | Potency, µM (titrated, usually from 9.22 µM), without a hit: top-dose activation, negative = inhibition, most hits filed as activators | hit rate 2.8% among 320,000; further: % of control where 0% means no effect; nearly all actives have a fitted effect of over 60% in size
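Cells were plated at 1500 per well in reduced-serum medium with 10% FBS and left 2 h. Compound in DMSO was then added for 24 h at 37 °C. Reporter signal was read by luminescence after 10 min with luciferase detection reagent.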
SMN2 splice up: enhancers of SMN2 splice variant expression | HEK293 SMN2-luciferase splicing reporter, luminescence, 30-36 h | Potency, µM (highest dose often 46.1 µM), for inactives: top-dose activity change, positive = activation, hits mostly activators | hit rate 2.8% among 210,000 | AID 1458; further: % of control where 0% means no effect; nearly all actives have a fitted effect of over 55% in size
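qHTS luciferase splicing reporter: luminescence rises when SMN2 exon 7 is included in transfected HEK293 cells. Compound exposure lasted 30-36 h at 37C, with 4.5 mM final sodium butyrate as control, followed by a ONE-Glo read.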
Numbers without * were called inactive; ? = inconclusive; · = no result shown; [ ] = dose if it differs, or a comment. This is a sample that favours compounds with a hit; in the whole collection about 7.5% have one here. The call rests on the fitted dose curve; in most records, active means well fitted curve in the direction sought with a large enough effect; inconclusive means small, poorly fitted or top-dose-only effect, or another doubt; inactive means no such curve, though single readings can be large; an effect the other way counts as inactive or inconclusive. Potency means the concentration at half of the fitted maximal effect.

SMILES	ELG1 genotox	FLuc modulator	Luc counter	NPC1 prom act	Rab9 promoter act	SMN2 splice up
Nc1nc(N)nc(-c2ccc(Cl)c(Cl)c2)n1	6.8%	4.78µM*	·	2µM*	?	·
Cc1cccc(NC(=O)Nc2ccc(S(N)(=O)=O)cc2)c1	1.6%	?	·	14.2%	11.4%	·
COc1ccc(-c2nc3scc(CCNS(=O)(=O)c4c(C)cc(C)cc4C)n3n2)cc1OC	·	6.5%	·	·	·	·
CCCn1nnc(NC(=O)c2ccc3c(c2)OCO3)n1	?	19µM*	·	2.82µM*	1.58µM*	·
Cc1cc(C)cc(OC(=O)CCN2C(=O)c3ccccc3C2=O)c1	0.8%	-0.2%	1.0%	-2.2%	0.5%	-2.0%
N#CCCCSc1ncccc1-c1nc2ccccc2[nH]1	14.8%	?	-0.5%	?	?	-6.9%
CCN1C(=O)S/C(=C/c2cn(C)c3ccccc23)C1=O	5.2%	12µM*	-8.5%	-1.6%	-1.5%	14.5%
CC1CCCN(C(=O)CNC(=O)c2cccs2)C1 (stereo not drawn)	21.8%	?	·	3.98µM*	?	·
Cc1ccc(-c2cc(C(F)(F)F)n3ncc(-c4ccccc4)c3n2)cc1	·	-0.3%	·	·	·	11.6%
COc1cccc(/C=C/C(=O)OCC(=O)c2c[nH]c3ccccc23)c1OC	-0.1%	-10.9%	1.6%	-2.3%	1.1%	-15.4%
O=C(c1ccc(F)cc1)n1ccc(-c2cnc(-c3ccccc3)s2)n1	0.82µM*	?	-0.9%	1µM*	0.708µM*	12.6µM*
Oc1c(Br)cc(Br)cc1-c1nc2ccccc2s1	·	7.57µM*	·	·	·	-4.4%
C[C@@H]1CCC2C(C)(C)C3CC21CC[C@@]3(C)O (stereo partly drawn)	·	·	0.0%	·	·	6.8%
CCCc1nc2oc3ccccc3c(=O)c2c(=O)n1-c1ccccc1	?	-9.1%	·	12.8%	13.4%	·
CCOC(=O)c1cccnc1SCC(=O)Nc1ccc(C)cc1C	·	-9.2%	·	·	·	·
Cc1cc(NC(=O)c2ccc(S(=O)(=O)N(C)C)cc2)no1	8.7%	-15.6%	-0.3%	-0.5%	-1.2%	21.5%
CCCCc1ccc(NC(=O)CSc2nnc3[nH]c(=O)cc(C)n23)cc1	·	15.1µM*	·	·	·	·
Cc1ccc(NC(=O)Nc2cnccn2)cc1C	8.3%	21.3µM*	·	19.7%	?	·
COC(=O)c1cc(-c2cccc(OC)c2)on1	1.7%	12µM*	-3.9%	-2.3%	-3.0%	-11.1%
O=C(NCc1ccco1)c1cc(-c2ccc(F)cc2)on1	?	?	6.3%	2.51µM*	2.82µM*	20.5%
Nc1c(C(=O)Nc2ccc3c(c2)OCCO3)nnn1Cc1cccc(Cl)c1	11.6%	?	·	?	?	·
O=C(CSc1nc(-c2ccc(F)cc2)cs1)N1CCOCC1	18.4µM*	?	-0.2%	29.1%	?	62.1%
CCc1ccc2oc(C(=O)Nc3nc(-c4ccccc4)ns3)c(C)c2c1	·	5.36µM*	·	·	·	?
CCC(C)NC(=O)CN(C1CCCCC1)S(=O)(=O)c1ccc(F)cc1 (stereo not drawn)	-1.8%	3.9%	·	2.8%	1.3%	·
CCCN1Cc2cccc(C(=O)Nc3ccc(OC)cc3OC)c2C1=O	·	0.9%	·	·	·	-2.1%
SMILES	ELG1 genotox	FLuc modulator	Luc counter	NPC1 prom act	Rab9 promoter act	SMN2 splice up
O=C(O)/C=C/C(=O)Nc1ccc(-c2ccccc2)cc1	13.8%	6.75µM*	1.3%	15.7%	28.1%	20.6%
COc1ccccc1/C=C/C(C)=O	-3.3%	0.7%	0.0%	-1.7%	-2.2%	-3.1%
CC1=NN(c2nc(-c3ccc(F)cc3)cs2)C(=O)C1	1.9%	16.9µM*	-0.2%	0.1%	2.1%	-6.4%
CC(=O)n1cc(/C=N/NC(=O)c2cccc(O)c2)c2ccccc21	13.4%	9.53µM*	·	-2.5%	3.4%	·
Cc1cc(OCCCC(=O)Nc2cccc(-n3cnnn3)c2)ccc1Cl	-3.9%	-4.7%	·	-0.2%	0.8%	·
COc1ccc(N=c2oc3ccccc3cc2C(=O)Nc2ccccn2)cc1OC	?	23.9µM*	-13.8%	?	?	9.8%
CCc1ccc2oc(-c3ccc(C)c(NC(=O)c4ccc(C#N)cc4F)c3)nc2c1	·	16.9µM*	·	·	·	-10.2%
